Screening data (PubChem BioAssay)
This is a sample that favours compounds with a hit; in the whole collection about 2.6% have one here.
Cruzain noTriton = inhibitors of Trypanosoma cruzi cruzain without detergent. purified cruzain, Z-FR-AMC fluorescence, no detergent. 200,000 tested, 2.3% active. P25779. Potency, µM, for the others: max response, negative = inhibition, hits mostly inhibitors;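 also: plate controls were enzyme without inhibitor for no effect and buffer without enzyme for full effect; nearly all actives have a fitted effect of over 40% in size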
Target sequence (P25779 123-467 limits assumed): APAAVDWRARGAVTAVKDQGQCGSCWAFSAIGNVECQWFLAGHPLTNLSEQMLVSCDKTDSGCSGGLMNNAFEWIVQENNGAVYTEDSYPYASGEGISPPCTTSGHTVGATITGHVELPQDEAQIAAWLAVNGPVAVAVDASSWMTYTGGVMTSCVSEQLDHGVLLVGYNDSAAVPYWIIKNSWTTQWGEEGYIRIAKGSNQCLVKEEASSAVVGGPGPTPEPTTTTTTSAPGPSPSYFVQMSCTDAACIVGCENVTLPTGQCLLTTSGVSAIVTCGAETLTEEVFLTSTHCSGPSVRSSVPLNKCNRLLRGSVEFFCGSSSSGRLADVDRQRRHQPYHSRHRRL
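Detergent-free condition (0.00005% Triton X-100) in acetate buffer pH 5.5 with DTT. 1.5 nM enzyme and compound were pre-mixed 15 min, then 2 uM Z-FR-AMC substrate added; reaction progress from fluorescence change between first and third reads (60 s).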
Cruzain inh Det = blocks cruzain activity in presence of Triton detergent; P25779; purified cruzain, Z-FR-AMC fluorescence, 0.01% Triton; Potency, µM, for the others: max response, negative = inhibition, hits mostly inhibitors; 200,000 tested, 0.43% active; AID 1478;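 also: plate controls were neutral wells for no effect and buffer without enzyme for full effect; nearly all actives have a fitted effect of over 40% in size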
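Cruzain (1.5 nM) preincubated 15 min at RT with compound in 100 mM sodium acetate pH 5.5, 5 mM DTT, 0.01% Triton X-100. Reaction started with 2 uM Z-FR-AMC; AMC fluorescence (ex 360/em 450 nm) change over 60 s gave rate.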
* hit, by the source's call; ? = inconclusive; ! = a repeat was not active. Calls follow the shape of the dose curve; as a rule, active = well fitted curve in the direction sought with a large enough effect; inconclusive = small, poorly fitted or top-dose-only effect, or another doubt; inactive = no such curve, though single readings can be large; an effect the other way counts as inactive or inconclusive. Potency is read from the fitted curve at half-maximal effect.

SMILES	Cruzain noTriton	Cruzain inh Det
O=C(CNc1cccc2ccccc12)N/N=C/C(Br)=C/c1ccccc1	-26%	-7%
CN(C(=O)CSc1nc2ccccc2[nH]1)c1ccc(F)cc1	13%	1%
N#CCC(=N)N1CCN(c2ccccc2Cl)CC1	25µM*	-3%
Cc1cc(C)c(NC(=O)C(C)n2nnc3sc(-c4ccccc4)cc3c2=O)c(C)c1 (stereo not given)	?	4%
COc1cc(-c2nc(-c3cccc(Cl)c3)c(-c3ccccc3)[nH]2)cc(OC)c1OC	18%	-3%
N#CC1=C(N)n2c(s/c(=C\c3ccco3)c2=O)=C(C#N)C1c1ccco1 (stereo not given)	-25%	-9%
COc1ccc(Cl)cc1Nc1ccc2cc(S(=O)(=O)N3CCCCC3)ccc2n1	25µM*	-1%
Cc1nn(CC(=O)NNC(=S)Nc2ccccc2)c(C)c1[N+](=O)[O-]	-3%	3%
Cc1ccc(Cn2cc(/C=C(/C#N)C(=O)Nc3cccc(Cl)c3)c3ccccc32)cc1	7.9µM*	-3%
COc1ccccc1N1CC(O)=C(c2nc3ccccc3c(=O)[nH]2)C1=N	-5%	-5%
COc1cc(NC(=S)NC(=O)c2cc(C)cc(C)c2)ccc1NC(=O)c1cccs1	16µM*	-4%
CNC/C(Cl)=N/S(=O)(=O)c1ccc(C)cc1	-2%	6%
O=C(Cc1csc(Nc2nc(=S)[nH]c3ccccc23)n1)NCc1cccc(Cl)c1	4µM*	2%
CCCC(=O)Nc1nc(C)c(-c2csc(Nc3ccccc3C)n2)s1	-27%	2%
Cc1cccc(-c2nnc(NC(=O)c3cccs3)s2)c1	16µM*	0%
Cc1ccc2oc(=O)n(CCNC(=O)Nc3ccccc3C)c2c1	4%	4%
O=C(NNS(=O)(=O)c1ccc2ccccc2c1)C1CCN(Cc2ccccc2)CC1	9%	3%
O=C(COC(=O)CNC(=O)c1ccc(Cl)cc1)Nc1ncc(C(F)(F)F)cc1Cl	4µM*	7.9µM*
Cc1ccc2cc(CN(CCCO)S(=O)(=O)c3cccc4nsnc34)c(=O)[nH]c2c1C	?	-2%
CCC(C)c1c(O)nc(SCC(=O)Nc2ccccc2)[nH]c1=O (stereo not given)	-1%	-4%
Cc1ccc(S(=O)(=O)N/N=C2/CC(c3ccccc3)Oc3ccccc32)cc1 (stereo not given)	25µM*	-3%
N#Cc1cc(C(=O)c2cc(Cl)ccc2O)cn(-c2ccccc2)c1=O	-19%	-9%
O=C(Cn1cnc2ccccc2c1=O)Nc1ccc2c(c1)CCC2	3%	-2%
CCOc1ccccc1-n1c(SCC(=O)Nc2ccc(CC)cc2)nc2n[nH]c(C)c2c1=N	6.3µM*	1%
Cc1cccc(CSc2nc3ccncc3n2CC(=O)Nc2ccc(C)c(C)c2)c1	5%	-3%
SMILES	Cruzain noTriton	Cruzain inh Det
CCCc1nn2c(=O)cc(COC(=O)c3ccc(NC(=O)C4CCCCC4)cc3)nc2s1	6%	0%
CCOc1ccc(N(C(=O)c2ccc(OC)cc2)S(=O)(=O)c2ccc3c(c2)n(C)c(=O)n3C)cc1	?	-4%
O=C(COC(=O)CNC(=O)c1cccc([N+](=O)[O-])c1)Nc1ccccc1OC(F)F	20µM*	16µM*
COc1ccc(C2CC(=O)N3CN(C4CCCCC4)CSC3=C2C#N)c(OC)c1 (stereo not given)	28%	25µM*
COC(=O)c1ccccc1NC(=O)C1CC(c2ccccc2O)=NO1 (stereo not given)	2%	-4%
O=C(NCc1cccnc1)c1cccc(S(=O)(=O)N2CCOCC2)c1	-6%	-1%
COc1ccc(-c2csc(Nc3cccnc3)n2)cc1OC	-9%	2%
Cc1sc2ncnc(SCC(=O)N3c4ccccc4Sc4ccc(Cl)cc43)c2c1C	7.9µM*	-4%
O=C(C1CCC1)N1CCc2cc(S(=O)(=O)Nc3ccc4c(c3)OCO4)ccc21	?	-6%
O=C(COC(=O)c1cccs1)c1ccccc1	-13%	-1%
CCOC(=O)C1=C(C)Nc2nc(C)nn2C1c1ccc(C)cc1 (stereo not given)	-5%	1%
C=CCNC(=O)C(C#N)c1nc2ccccc2nc1N1CCN(Cc2ccccc2)CC1 (stereo not given)	-3%	4%
Cc1cc(C)cc(C(=O)Oc2coc(CSc3nnc(NC(=O)C4CC4)s3)cc2=O)c1	3%	-4%
Cc1ccc(S(=O)(=O)Nc2ccc(S(=O)(=O)N3CCCC3)cc2)cc1	0%	-2%
Cc1ccc(NC(=O)C2CCN(S(=O)(=O)c3c(C)noc3/C=C/c3cccs3)CC2)cc1F	?	-2%
CC(C)c1ccc(N2C(=O)NC(=O)/C(=C/c3cnc(-c4ccccc4)nc3)C2=O)cc1	-4%	-7%
CCOC(=O)c1ccc(NC(=O)Nc2ccn(C)n2)cc1	3%	4%
CCn1cc(S(=O)(=O)CC(=O)Nc2ccc3c(c2)OCCO3)c2ccccc21	-3%	-4%
CN(C)c1ccc(C(CNS(=O)(=O)c2ccccc2)N2CCc3ccccc32)cc1 (stereo not given)	16µM*	-2%
COc1ccc(-c2csc(N(CC3CCCO3)C(=O)c3ccc(C)cc3)n2)cc1 (stereo not given)	20µM*	-4%
COC(=O)c1nn(-c2ccc(OC)cc2)c(=O)cc1Oc1ccccc1	0%	4%
Cc1cc(=O)oc2cc(OCc3ccc(C(=O)N4CCN(c5ccc([N+](=O)[O-])cc5)CC4)cc3)ccc12	13µM*	-5%
Fc1ccc(Nc2nc(-c3ccc(F)cc3)c3c(n2)-c2ccccc2OC3)cc1	?	-9%
Cc1ccc(S(=O)(=O)N(CC(=O)N=Nc2c(O)[nH]c3ccccc23)c2cccc(C)c2)cc1	-22%	-1%
COc1ccc(NCc2nnc(SCC(=O)Nc3ccccc3OC)o2)cc1	0%	8%
SMILES	Cruzain noTriton	Cruzain inh Det
CCN(CC)S(=O)(=O)c1ccc(N2CCCCC2)c(NC(=O)/C=C/c2ccc(OC)c(OC)c2)c1	10%	-8%
O=C(c1ccccc1)c1nn(-c2ccc(Cl)cc2)c(=O)cc1C(F)(F)F	-1%	-4%
COc1ccc(CCCc2nnc(SCC(=O)Nc3ncc(C)s3)o2)cc1	8%	1%
CC(=O)c1cccc(NC(=O)C2CCN(S(=O)(=O)c3ccc(F)cc3)CC2)c1	-11%	2%
O=C(NC(=S)Nc1ccccc1N1CCOCC1)c1ccco1	-4%	-7%
CS(=O)(=O)Oc1ccccc1/C=C1/N=C(c2ccc(F)cc2)OC1=O	16µM*	14µM*
COc1cc(NC(=O)C2CCN(S(=O)(=O)c3c(C)noc3/C=C/c3cccs3)CC2)cc(OC)c1	16µM*	-2%
Cc1ccc(-c2onc(C)c2C)cc1S(=O)(=O)N1CCOc2ccc(Cl)cc21	?	-2%
CCn1cc(/C=N\NC(=O)c2ccccc2Cl)cn1	0%	-3%
CC(C)c1ccccc1NC(=O)COC(=O)Cc1ccsc1	-2%	-3%
Oc1c(C=C2N=c3ccccc3=N2)sc(=S)n1C1CCCCC1	13µM*!	-4%
O=C(Nc1nc(-c2ccccc2)c(C(=O)c2ccccc2)s1)c1ccc(S(=O)(=O)N2CCCC2)cc1	25µM*	-2%
O=C(Cc1cn2ccsc2n1)Nc1cccc2cnccc12	13µM*	?
COc1cccc(NC(=O)/C(C#N)=C\c2cn(Cc3ccc(Cl)cc3)c3ccccc23)c1	10µM*	-3%
Cc1ccc2c3c(c(SCC(=O)Nc4nccs4)nc2c1)CCCC3	1%	2%
COc1cccc(-n2c(/C=C/c3ccccc3O)nc3ccccc3c2=O)c1	20µM*	-8%
